Measured values as given in PubChem BioAssay (NCATS).
Several values for one entry are separate records, joined by “and”; a condition that tells them apart may be missing. Equal values may be shown once. Inconclusive results are not listed. Values without a mark were called inactive. The call rests on the fitted dose curve; in most records, active means well fitted activation curve with a large enough effect; inconclusive means small, poorly fitted or top-dose-only effect; inactive means no such curve, though single readings can be large or run the other way.

target: Cellular tumor antigen p53 (Homo sapiens) (UniProt P04637); assay: Primary qHTS for small molecule compounds that upregulate eGFP-tagged delta133p53alpha (in N-terminal) cells. (AID 2060322); details: NCI-H358 eGFP-delta133p53alpha fluorescence, 24 h; activation: active compounds read high;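 further: series mostly up to about 56 µM; 0% = DMSO vehicle and 100% = reference activator; nearly all actives have a fitted effect of over 75% in size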
Method in brief: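 NCI-H358 cells pre-induced 24 h with 10 ng/ml doxycycline to express N-terminal eGFP-delta133p53alpha, then dosed 24 h at 37C without doxycycline; fixed, Hoechst-stained, GFP intensity by laser scanning cytometry, normalized to DMSO (0%) and 57.5 uM 5-azacytidine (100%).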

Sequence of Cellular tumor antigen p53 (Homo sapiens) (P04637 whole entry, looked up): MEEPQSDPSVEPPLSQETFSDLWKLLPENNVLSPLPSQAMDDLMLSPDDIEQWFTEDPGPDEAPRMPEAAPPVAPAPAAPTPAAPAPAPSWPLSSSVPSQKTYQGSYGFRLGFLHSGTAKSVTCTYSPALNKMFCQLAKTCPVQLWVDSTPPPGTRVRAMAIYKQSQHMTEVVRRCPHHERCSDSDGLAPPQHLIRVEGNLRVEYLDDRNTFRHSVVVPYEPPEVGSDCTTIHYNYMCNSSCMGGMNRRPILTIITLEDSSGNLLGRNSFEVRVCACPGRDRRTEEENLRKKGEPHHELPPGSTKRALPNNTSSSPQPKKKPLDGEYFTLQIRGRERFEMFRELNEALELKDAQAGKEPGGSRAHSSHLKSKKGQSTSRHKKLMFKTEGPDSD

| SMILES | activation |
| --- | --- |
| O=C(O)CN(CCN(CC(=O)O)CC(=O)O)CCN(CC(=O)O)CC(=O)O | -33.2% |
| CC1C(=O)N(C)C(=O)c2nc[nH]c21 (centres undefined) | -19.1% |
| CC[C@@H](C)[C@H]1O[C@]2(CC[C@H]1C)C[C@@H]1C[C@@H](CC=C(C)[C@@H](O[C@H]3C[C@H](OC)[C@@H](O[C@H]4C[C@H](OC)[C@@H](O)[C@H](C)O4)[C@H](C)O3)[C@@H](C)C=CC=C3CO[C@@H]4[C@H](O)C(C)=C[C@@H](C(=O)O1)[C@]34O)O2 | -12.1% |
| N[C@H](CO)C(=O)O | 9.85% |
| O=C(Nc1ccncc1)c1cc([N+](=O)[O-])ccc1Cl | 6.63% |
| NC1(C(=O)O)CCCCC1 | 13.9% |
| N[C@H](CCCP(=O)(O)O)C(=O)O | -16.6% |
| CCOC(=O)C1=C[C@]2(CC)CCCN3CCc4c(n1c1ccccc41)[C@@H]32 | 20.9% and -18.2% |
| CN(C)CC/C=C1\c2ccccc2COc2ccccc21 | -10.9% and -21.6% |
| NCCSSCCN | 43.3% |
| CC(=O)c1ccc2c(c1)N(CCCN(C)C)c1ccccc1S2 | 3.95% and -33.1% |
| CCCN(CCC)CCc1cccc2c1CC(=O)N2 | 6.69% and 9.01% |
| CN1CCc2cc(Cl)c(O)cc2[C@@H](c2ccccc2)C1 | -19.2% |
| CCCCCCCCCCC/C=C\C(C)(C)/C=C\CCCC(=O)O | -22.9% |
